# Measurements as given in PubChem BioAssay (Tox21).
# Records with an inconclusive call do not appear. A number with no mark means an inactive call. Active and inactive are the calls of the source. Calls come from the whole dose curve; as a rule, active = well fitted activation curve with a large enough effect in the repeat runs; inconclusive = weak or mixed curves; inactive = flat fitted curve, though single readings scatter.
# Test: Caspase-3/7 induction in HepG2 cells by small molecules, qHTS assay (AID 1346978); note: nearly all actives have a fitted effect of over 15% in size
# Conditions: HepG2 caspase-3/7 activation, Caspase-Glo luminescence, 17 h; series mostly up to 92.4 µM; caspase activation: at the top concentration
# Description: National Center for Advancing Translational Sciences [NCATS] NIH Chemical Genomics Center [NCGC] U.S. Environmental Protection Agency [EPA] National Institutes of Environmental Health Sciences [NIEHS] National Toxicology Program [NTP] Assay overview: Apoptosis is a process of programmed cell death and plays a central role in the development of multicellular organisms. It is a highly regulated process and induces cell death by activating caspases, which are the members of cysteine aspartic acid-specific protease (caspase) family. Caspases involved in apoptosis are classified by their mechanism of action as initiator caspases (caspase-2, -8, -9 and -10) and executioner caspases (caspase-3, -6, and -7). Inhibition of apoptosis results in number of cancers, autoimmune diseases, inflammatory diseases and viral infection. To identify small molecule compounds that induce apoptosis, a homogeneous, luminescent Caspase-Glo 3/7 assay was used. Wild type HepG2 cells were used to screen Tox21 libraries for identifying caspase-3/7 activity inducers.
# Assay Protocol Summary: HepG2 cells were dispensed at 2,000 per well in 5uL of culture medium into white solid bottom 1536-well plates (Corning Life Sciences, Corning, NY) using a Multidrop Combi (Thermo Scientific, Waltham, MA) dispenser. The assay plates were incubated at 37 C and 5% CO2 for 5hr, and then 23nL of compounds dissolved in DMSO and positive control were transferred using a Pintool station (Wako, San Diego, CA). The assay plates were incubated at 37C and 5% CO2 for 17hr. For caspase-3/7 activity read, 4uL of Caspase-Glo 3/7 reagent (Promega Corporation, Madison, WI) was added to each well of the assay plates using Flying Reagent Dispenser (FRD, Aurora Discovery, San Diego, CA) and incubated the assay plates at room temperature for 30min. The luminescence signal was quantified using a ViewLux plate reader (Perkin Elmer, Shelton, CT).
# % is set by controls: 0 for no effect and ±100 for the full control effect; potency is the fitted concentration of half-maximal effect.
Compound,Potency,caspase activation
CCN(CC)CCNC(=O)c1c(C)[nH]c(/C=C2\C(=O)Nc3ccc(F)cc32)c1C,26.6 µM (active),–
C=CC(=O)OCCn1c(=O)n(CCOC(=O)C=C)c(=O)n(CCOC(=O)C=C)c1=O,24.3 µM (active),–
NNc1nc(-c2ccc([N+](=O)[O-])cc2)cs1,–,-7.28%
COc1cc(/C=C/C(=O)O[C@H]2CC[C@]34C[C@]35CC[C@]3(C)[C@@H]([C@H](C)CCC=C(C)C)CC[C@@]3(C)[C@@H]5CC[C@H]4C2(C)C)ccc1O,15 µM (active),–
O=C(Nc1cccc([N+](=O)[O-])c1)c1cc2ccccc2cc1O,–,-13.4%
CCCCC(CC)COC(=O)c1ccccc1C(=O)O (stereo not given),–,-0.0788%
O=C1c2c(O)ccc(Nc3ccc(CCO)cc3)c2C(=O)c2c([N+](=O)[O-])ccc(O)c21,–,-11.5%
CC(C)(C)CC(C)(C)c1ccc(OCCOCC[N+](C)(C)Cc2ccccc2)cc1,–,12.8%
Cc1ccc(-n2nc(C(C)(C)C)cc2NC(=O)Nc2ccc(OCCN3CCOCC3)c3ccccc23)cc1,–,-1.46% [at 42.5 µM]
c1cc(C(c2ccc(OCC3CO3)cc2)c2ccc(OCC3CO3)cc2)ccc1OCC1CO1 (stereo not given),–,10.7%
CC(C)CCCCCCCCCCCCCCC(=O)O,–,0.0421%
O=C(Oc1ccccc1)c1ccccc1C(=O)Oc1ccccc1,–,0.985%
C1CCCC1,–,-1.69%
CC(C)(C)NC(=O)[C@@H]1C[C@@H]2CCCC[C@@H]2CN1C[C@@H](O)[C@H](Cc1ccccc1)NC(=O)[C@H](CC(N)=O)NC(=O)c1ccc2ccccc2n1,69.5 µM (active),–
NC(=O)NS(=O)(=O)c1ccc(N)cc1,–,0.917% [at 42.5 µM]
Nc1c(Cl)cc(Cl)cc1Cl,–,1.35%
Cc1cc(O)c2ccccc2c1O,–,-13.1% [at 42.5 µM]
COC(=O)C1=C(C)NC(C)=C(C(=O)OCCc2ccc(N3CCN(C(c4ccccc4)c4ccccc4)CC3)cc2)C1c1cccc([N+](=O)[O-])c1 (stereo not given),–,-2.07% [at 42.5 µM]
CC(=O)OCC(C)OC(C)=O (stereo not given),–,-0.0523%
C=C(C)C(=O)OCC[N+](C)(C)C,–,0.433%

Compound,Potency,caspase activation
CC(C)(C)c1ccc(C(=O)CCCN2CCC(OC(c3ccccc3)c3ccccc3)CC2)cc1,29.8 µM (active),–
Cc1oc(-c2ccccc2)nc1CCC(=O)c1ccc(CC2SC(=O)NC2=O)cc1 (stereo not given),–,-2.94% [at 42.5 µM]
Clc1ccccc1C(c1ccccc1)(c1ccccc1)n1ccnc1,inactive,–
CN(C)c1ccc(C2(c3ccc(N(C)C)cc3)OC(=O)c3cc(N(C)C)ccc32)cc1,–,-0.408%
CCCCCCCCCCC=O,–,-0.0711%
O=c1cccccc1O,–,0.864%
CCCCCCOC(=O)c1ccc(O)cc1,inactive,–
CCc1cc(Cc2cc(CC)cc(C(C)(C)C)c2O)c(O)c(C(C)(C)C)c1,68.6 µM (active),–
O=S1(=O)CC(Cl)(Cl)C(Cl)(Cl)C1,–,-15%
Oc1cc2ccccc2c2ccccc12,–,-14.4%
c1ccc(CSCc2ccccc2)cc1,–,-9.14%
Clc1ccc2cc3ccccc3cc2c1,–,-2.63%
CC(=O)N1CCN(c2ccc(OC[C@H]3CO[C@](Cn4ccnc4)(c4ccc(Cl)cc4Cl)O3)cc2)CC1,68.6 µM (active),–
CCCCCCCC(=O)[O-].CCCCCCCC(=O)[O-].[Zn+2],–,2.39% [at 42.5 µM]
CN(C/C=C/C#CC(C)(C)C)Cc1cccc2ccccc12,–,-0.245% [at 42.5 µM]
O=c1[nH]sc2ccccc12,–,-9.99%
Oc1ccc(N=Nc2ccccc2)cc1,–,-17.5%
Cc1cc(O)c(Cl)c(C)c1Cl,–,1.41%
CC(C)(C)c1ccc(C(=O)O)cc1,–,-1.41%
Cc1cc(C2CCCCC2)n(O)c(=O)c1,–,1.74% [at 42.5 µM]
